Assay results from ChEMBL document CHEMBL3988442, “University of Dundee, Small-Polar-MMV Screening Library” (2021).
In all, about 48,000 compounds went through this assay and about 13,000 (27%) showed an effect of 50% or more. The list shows a part of the results.

tested on: Wolbachia pipientis; test: Anti-Wolbachia Cell-Based Screen; assay type: functional; parameters: scale not given: in the data most compounds retested in dose-response had high values; conditions: 5 µM

SMILES | Percent Effect
O=C(O)C(F)(F)F.c1csc(CN2CCc3ncnc(C4CCOC4)c3CC2)c1 (stereo not drawn) | -9.496%
Cc1nn(C)c(Cl)c1C1CCCN1C(=O)c1ccc2c(c1)OCO2 (stereo not drawn) | 4.266%
COC(=O)c1ccc(Cn2nc(C)cc2C)c(OC)c1 | -3.306%
CCC(=O)N1CCC2(CC1)c1nc[nH]c1CCN2S(C)(=O)=O | -5.847%
Cc1ccc(C(=O)N2CCCCC2CNC(N)=O)s1 (stereo not drawn) | -21.76%
COc1cc(F)c(C(=O)N2C[C@@H](CN(C)CCO)[C@@H](CO)C2)c(F)c1 | -8.552%
Cc1cc(C)n(-c2ccnc(N3CCC(C(=O)N4CCCC4)CC3)n2)n1 | 4.916%
O=C(O)C(F)(F)F.O=C([C@H]1C[C@H]2OCC[C@H]2N(Cc2ccoc2)C1)N1CCCO1 | 7.487%
Cc1ccccc1OCCSc1nnc(CC2CCS(=O)(=O)C2)n1C (stereo not drawn) | 3.275%
COc1ccc2c(c1)OC1(CCN(Cc3cccc(C)c3)CC1)CC2=O | 101.2%
CCc1nc(CN2CCCN(C(=O)c3cnc[nH]3)CC2)cs1 | -9.99%
Cc1cc(C2NC(=O)CN2Cc2ccc(Br)cc2)cc(C)c1O (stereo not drawn) | 98.83%
OCC1(Cc2ccc(F)cc2F)CCCN(Cc2ccncc2)C1 (stereo not drawn) | -2.33%
CC[C@H](C)[C@H](NC(=O)c1ccccc1-n1cnnn1)C(=O)OC | 39.09%
CN(Cc1noc2c1CCCC2)C(=O)CN1C(=O)COc2ccccc21 | -4.066%
N#Cc1ccc(CS(=O)(=O)NC(=O)c2ccc3c(c2)COC3)cc1 | -4.05%
COCCn1ccnc1-c1[nH]cnc1C | 8.201%
COCCc1noc(CN(C)C(=O)C(C)N2CCc3ccccc3C2)n1 (stereo not drawn) | 110.4%
CN(C)CC1CN(C(=O)NCc2ccccc2)Cc2nccn2C1.O=C(O)C(F)(F)F (stereo not drawn) | -13.89%
O=C(CC1CC1)N[C@@H]1CN(Cc2ccco2)C[C@@H]2CCCO[C@@H]21.O=C(O)C(F)(F)F | -7.613%
CC(=O)N1CCc2[nH]nc(C(=O)N3CC=CC3)c2C1 | -70.9%
CO[C@H]1CCN(S(=O)(=O)c2cccs2)[C@H]1Cc1ccncc1 | -16.22%
Clc1ccc(C2(NCc3noc(C4CC4)n3)CCCC2)cc1 | 6.408%
Cc1n[nH]c(C)c1CCC(=O)NC1CCCN(c2ccccc2F)C1 (stereo not drawn) | -4.293%
CCn1c(N)nc2cc(C(=O)N3CCCOCC3)cnc21 | -12.44%
O=C(O)C(F)(F)F.O=C1N(CC2CC2)CCC12CCCN(c1ncc(F)cn1)C2 (stereo not drawn) | 107.4%

SMILES | Percent Effect
Nc1ncnc2nc(C3CCN(C(=O)Cc4ccc(F)cc4)C3)ccc12 (stereo not drawn) | 118.1%
CCCN(C)S(=O)(=O)NC(=O)c1ccc(CC)o1 | 14.97%
Cc1ccc(C(=O)N2CCCC(NC(=O)C(C)C)C2)c(O)c1 (stereo not drawn) | 9.198%
O=C(CCc1nccs1)N1CCN(c2ccc(Cl)cn2)CC1 | 142.1%
COc1cc(Cl)cc(C(=O)N2CCC3(CCCNC3)C2)c1 (stereo not drawn) | -2.555%
Cc1nc(C)n(CC2CCCN(Cc3cccc(F)c3F)C2)n1 (stereo not drawn) | 100.4%
CCCNC(=O)Cc1c(C)nc2c(c1C)c(=O)[nH]n2C | -12.53%
COc1ccccc1CC(=O)N1CCCC(c2nccn2CC(N)=O)C1 (stereo not drawn) | 0.4607%
O=C(O)C(F)(F)F.O=C([C@H]1C[C@@H]2[C@@H](C1)OCCN2CC1CC1)N1CCCC1 | -8.225%
COc1ccccc1Oc1ncccc1CNC(=O)[C@H](N)CC(C)(C)C | -16.84%
Cc1cc(C(=O)N2CCN(C(=O)CCC3CCCCC3)CC2)n(C)n1 | -12.7%
CC(C)n1ccc(C(=O)N2CCCC(n3cncn3)C2)n1 (stereo not drawn) | 105.9%
COCCCC1(CO)CCCN(C(=O)c2cnc(C3CC3)nc2)C1 (stereo not drawn) | -3.858%
CN(CC(=O)NCC(F)(F)F)C(=O)c1ccc(C(=O)OC(C)(C)C)cc1 | 91.82%
Cc1ccc(CN(C)C(C(=O)O)c2ccc3c(c2)OCO3)o1 (stereo not drawn) | 114%
CCc1noc(CN(CC(=O)N2CCCCC2)c2ccc(C)cc2)n1 | 0.4396%
CC(C)(NC(=O)NCc1cccc(Br)c1)C(=O)O | 23.95%
O=C(Cc1ccccc1)N1CCC2(CC(=O)N(c3ccsc3)C2)C1 (stereo not drawn) | 4.465%
c1cnc(Nc2cncc(C3CCCN(c4cnccn4)C3)n2)nc1 (stereo not drawn) | 136.5%
COCCC1(CO)CCCN(Cc2cc(C(F)(F)F)ccc2F)C1 (stereo not drawn) | 0.6502%
Cc1nn(CC(=O)N2CCN(Cc3cccnc3)CC2)c(C)c1Cl | 2.693%
Cc1ccccc1CSc1nc(N)cc(N2CCCC(C(N)=O)C2)n1 (stereo not drawn) | -15%
Cc1occc1C(=O)N1CCC2(CCN(Cc3nccs3)C2)CC1.O=C(O)C(F)(F)F | -10.35%
CNS(=O)(=O)c1ccc(C(=O)N2CCCC2c2ccccc2C)o1 (stereo not drawn) | 116.1%
NC(=O)N1CCc2ncc(CNC(=O)CC3CC3)n2CC1 | 111.4%
O=C(CCn1cccn1)N1CCN(CC(F)F)CC1 | 6.604%

SMILES | Percent Effect
CCOc1ccc(Oc2cc(CN)ccn2)cc1 | 101.1%
CNc1cc(C2CCCN2C(=O)c2ccc3oc(=O)n(C)c3c2)ccn1 (stereo not drawn) | -0.2257%
COc1c(CNC2CCCN(c3ncccn3)C2)c(C(C)C)nn1C (stereo not drawn) | 105%
CC1(C)CN(C(=O)c2cnc(-c3ccccn3)nc2)CC[C@]1(C)O | -14.16%
O=C(CN1CC(n2cccn2)C1)NCCc1c[nH]c2ccccc12 | -3.25%
O=C(CN1CCCC1=O)NCc1cccnc1Oc1ccc(F)c(F)c1 | -46.82%
CN(C)C1CCN(C(=O)c2ccc(Cn3ccccc3=O)o2)CC1 | -4.856%
COCC(NC(=O)NCc1sccc1C)c1ccco1 (stereo not drawn) | -5.912%
CN1CC[C@]2(CN(CC3CC3)C[C@H]2c2ccccc2)C1=O | 103.2%
Cc1n[nH]cc1CNCC(c1ccsc1)N(C)C (stereo not drawn) | 26.65%
CCC(C(=O)NC1(COC)CCCC1)n1cccn1 (stereo not drawn) | 10.41%
C[C@@H](N)C(=O)N1CCC(c2[nH]ncc2-c2ccccc2)CC1 | 132.4%
CCCN1CCC(Nc2nc(CC)ns2)CC1 | -19.08%
NC(=O)CCN(CC(=O)NCc1cccs1)c1ccc(F)cc1 | 110%
COCCN(C)CC1CCCN1S(=O)(=O)c1cccc(F)c1F (stereo not drawn) | -7.612%
COc1cccc(COCC(=O)N2CCCC(c3cc(C)[nH]n3)C2)c1 (stereo not drawn) | 9.679%
Cc1nc(C)c(C(=O)N2Cc3ccccc3OCC2Cn2ccnc2)s1 (stereo not drawn) | 70.21%
CN1CC(C(=O)NCCc2ccc(F)c(Br)c2)CC1=O (stereo not drawn) | 95.91%
Cc1cc(CN(C)c2nc(-c3ccccn3)nc3c2CCNCC3)n[nH]1 | -2.668%
CC(=O)Nc1cnc(Oc2ccccc2F)nc1 | -1.763%
CN(Cc1cnn(C)c1)Cc1nc(Cc2cccc(Cl)c2)no1 | 5.655%
COC(=O)CN(C(=O)c1ccc(Cl)o1)c1cccc(F)c1 | -9.604%
Cc1cc(OCC(=O)N2CCCC(c3noc(C)n3)C2)no1 (stereo not drawn) | 0.3444%
CCn1c(CN2CCN(CC(N)=O)CC2)nc2c(F)cccc21 | -7.265%
CC(O)CN(CC(=O)NC(=O)NCC(F)(F)F)c1ccccc1 (stereo not drawn) | -9.09%
CCC(C)(NCC(=O)Nc1ccccc1)c1nc(C)cs1 (stereo not drawn) | -1.246%

SMILES | Percent Effect
O=C1CCc2cc(OCCN3CCc4cncnc4C3)ccc2N1 | 28.97%
O=C(CCn1cnnc1)N1CCCC(c2ncc[nH]2)C1 (stereo not drawn) | -20.34%
CC(CCc1ccccc1)CC(=O)NC1CCN(CC(N)=O)CC1 (stereo not drawn) | -10.07%
CC(=O)NCCC1CCCCN1S(=O)(=O)c1ccc2ccccc2c1 (stereo not drawn) | 104.3%
CCOCCCC(=O)Nc1ccc(OCc2noc(C3CC3)n2)cc1 | 20.67%
COC(=O)N1CCCN(C(=O)c2cccc3cccnc23)CC1 | -4.967%
O=C1CC(c2ccc(C(=O)O)cc2)c2ncn(-c3cccnc3)c2N1 (stereo not drawn) | -9.053%
CCc1cnc(C)nc1N(C)CCCc1cnn(C)c1 | 93.68%
Cn1cc(CCC(=O)N2CCCN(c3ncccc3C#N)CC2)cn1 | 89.9%
Cc1noc2nc(C3CCN(Cc4cccnc4)CC3)cc(C(F)F)c12.Cl | -9.901%
Cc1ccc(CN2CCC(F)(F)C3(CCN(c4cnccn4)C3)C2)o1.O=C(O)C(F)(F)F.O=C(O)C(F)(F)F (stereo not drawn) | 15.24%
CCC(=O)N1CCC2(CC1)CC(Oc1ccccc1)CO2 (stereo not drawn) | -6.284%
CS(=O)(=O)NC1CCc2[nH]c(=O)ccc2C1 (stereo not drawn) | 99.95%
CS(=O)(=O)N1CCCN(C(=O)c2ccc(Cn3ccccc3=O)o2)CC1 | 2.265%
CN1CCO[C@@H]2CN(S(=O)(=O)c3ccc(F)cc3)CC[C@@H]2C1.O=C(O)C(F)(F)F | -6.683%
CS(=O)(=O)N1CCC2(CC1)CC(OCC1CCOCC1)CO2 (stereo not drawn) | -4.18%
CC(=O)N1CCN(C(C)C)CC(COc2ccccc2)C1 (stereo not drawn) | 109.4%
CN(C)S(=O)(=O)N1CCN(CC2CCOc3ccccc3C2)CC1 (stereo not drawn) | -1.148%
CN(C)CCOCC1CN(C(=O)c2cccnc2)Cc2ccnn2C1 (stereo not drawn) | -7.083%
COCCOc1ccc(C(=O)N[C@@H]2CNCCC[C@H]2O)cc1 | -1.711%
COc1ccc(CN2CC[C@@H](N)[C@@H](OC)C2)cc1Cn1cncn1 | 18.6%
O=C(NCc1ccc2nonc2c1)C1CCN(C(=O)C2CCC2)CC1 | 6.946%
c1ccc(-c2cc(CC3(NCc4ncc[nH]4)COC3)no2)cc1 | -5.291%
O=S(=O)(NC1=NCN(CCc2cccs2)CN1)c1ccccc1 | 2.891%
COc1ccc(C(=O)NCCNC(=O)c2cncnc2C)cc1 | -1.399%
